# According to PubChem BioAssay AID1259376 (The Scripps Research Institute Molecular Screening Center, 2018):
# In all, about 4,700 compounds went through this assay and about 360 (7.7%) were called active.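 The calls were made as follows: active = inhibition above a cutoff derived from the DMSO control wells (cut at about 30% in these data); inactive = the rest.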 These entries were drawn from the full list.
# Test: AlphaScreen optical interference compounds, counter-screen for MITF inhibitor project, biochemical, triplicate (AID 1259376)
# Settings: LysRS AlphaScreen counterscreen, signal interference, at 2.6 µM, active compounds read high
row,SMILES,inhibition
1,c1cc2c(cc1CN1CCN(C3CCCCC3)CC1)OCO2,2.75% (inactive)
2,COc1ccc(Cn2nnc(C(=O)Nc3cccc(Cl)c3)c2N)cc1,14.3% (inactive)
3,CCOc1ccc(CN2CCN(C(=O)c3cccc(Cl)c3)CC2)cc1,0.05% (inactive)
4,COc1ccc(Br)cc1CN1CCN(C(=O)c2cccnc2)CC1,-9.47% (inactive)
5,CC[C@@H]1NC(=O)[C@H]2CN(C(=O)NCc3ccccc3)CCN2C1=O,2.23% (inactive)
6,O=C1NC(c2ccccc2[N+](=O)[O-])C(C(=O)c2cccs2)C(O)(C(F)(F)F)N1 (centres undefined),12.5% (inactive)
7,COc1cccc(OC)c1C(=O)N1CCN(Cc2cccnc2)CC1,14.3% (inactive)
8,COc1ccc(CN2CCC(C(=O)N3CCN(Cc4ccccc4)CC3)CC2)cc1,8.38% (inactive)
9,COc1ccc2c(c1)CC(C(=O)Nc1ccc(-c3cn[nH]c3)cc1OCC(N)=O)CO2 (centres undefined),16.5% (inactive)
10,O=C(NN1C(=O)c2ccccc2C1=O)c1cccc(F)c1,-4.68% (inactive)
11,Fc1cccc(CN2CCN(C3CCC(c4ccccc4)CC3)CC2)c1 (centres undefined),21.8% (inactive)
12,COc1ccc(Br)cc1CN1CCN(CCOCCO)CC1,-5.73% (inactive)
13,COc1ccc(-c2nc(Nc3cc(OC)c(OC)c(OC)c3)c3[nH]cnc3n2)cc1,16.5% (inactive)
14,CC1CN(CCOc2ccccc2[N+](=O)[O-])CC(C)O1 (centres undefined),13.4% (inactive)
15,COc1cc(CN2CCN(Cc3ccc(Cl)cc3)CC2)c([N+](=O)[O-])cc1OC,4.12% (inactive)
16,CSc1ccc(CN2CCN(S(=O)(=O)c3ccc([N+](=O)[O-])cc3)CC2)cc1,30% (active)
17,Cc1nc2sc(C(c3ccccc3Cl)N3CCC4(CC3)OCCO4)c(O)n2n1 (centres undefined),13.3% (inactive)
18,O=C(CNCc1ccc(F)cc1)Nc1ccc(N2CCCC2)cc1,25.2% (inactive)
19,CN(CCC(=O)O)Cc1cccc(Cl)c1,-6.2% (inactive)
20,Cc1nc(NC(=O)c2cc(Br)ccc2Cl)sc1C,12.2% (inactive)
21,CCN(CC)CCN1COc2c(cc(Cl)c3cccnc23)C1,100% (active)
22,O=C(OCCN1CCOCC1)c1c(Cl)nc2sccn12,10.9% (inactive)
23,Cc1n[nH]c(=O)nc1N/N=C/c1cccs1,100% (active)
24,Cc1cccc(NC(=O)CNCCN2CCCCC2)c1C,12.4% (inactive)
25,Cc1nc(NC2CC2)cc(-c2ccc(F)cc2)n1,14.2% (inactive)

row,SMILES,inhibition
1,COc1cccc(-c2ncnn2-c2sc3c(c2C#N)CCCCC3)c1,17.1% (inactive)
2,CC1(C)CC(=O)C2=C(C1)Nc1ccccc1N(C(=O)Cc1ccccc1)C2c1ccc(-c2ccc([N+](=O)[O-])cc2)o1 (centres undefined),15% (inactive)
3,CC(c1ccccn1)N(CCN(C)C)C(=S)Nc1ccccc1F (centres undefined),100% (active)
4,COc1ccc(CN2CCN(Cc3cccnc3)CC2)cc1OCc1ccccc1,10.3% (inactive)
5,CSc1ccc(CN2CCN(Cc3cccc(Oc4ccccc4)c3)CC2)cc1,6.5% (inactive)
6,CCN1CCN(CCCCOc2ccccc2F)CC1,6.82% (inactive)
7,COCCCN1C(=O)c2cccc3c(C(=O)c4ccccc4)ccc(c23)C1=O,12.9% (inactive)
8,COC(=O)C1(C)NC(c2ccc(C)cc2)C2C(=O)N(c3ccc(F)cc3)C(=O)C21 (centres undefined),11.6% (inactive)
9,CC(=O)NS(=O)(=O)c1ccc(-c2ccc(C=C(C#N)C#N)o2)cc1,3.05% (inactive)
10,O=[N+]([O-])c1ccccc1CN1CCN(Cc2ccccc2C(F)(F)F)CC1,9.98% (inactive)
11,Cc1cccnc1NC(=O)CSc1nnc(COc2ccc(C(C)C)cc2)n1C,9.54% (inactive)
12,CCCS(=O)(=O)N1CCN(Cc2cccc(Cl)c2)CC1,13.1% (inactive)
13,CC(C)CO/N=C1\C[C@@H](O)[C@@H](O)[C@@H]2[C@@H]3C(=O)N([C@@H](C)c4ccccc4)C(=O)[C@@H]3CC[C@@H]12,-1.34% (inactive)
14,COc1cc(CN2CCN(C(=O)C(c3ccccc3)c3ccccc3)CC2)cc(OC)c1OC,9.83% (inactive)
15,CCN(CC)C(=O)C1CCCN(Cc2cccc(Cl)c2)C1 (centres undefined),14.2% (inactive)
16,COc1cc(CN2CCN(Cc3ccco3)CC2)c([N+](=O)[O-])cc1OC,13% (inactive)
17,Cc1cnc(NCc2ccc3c(c2)OCO3)nc1Nc1ccccc1,7.89% (inactive)
18,CCOc1ccc(CN2CCCN(C)CC2)cc1,0.42% (inactive)
19,Cc1ccc(C(C)C)c(OCC#CCN2CCNCC2)c1,14.9% (inactive)
20,CCNc1nc(NCC)nc(C(=O)O)n1,77% (active)
21,COc1ccccc1CN1CC(C)OC(C)C1 (centres undefined),3.15% (inactive)
22,CC(C)(C)n1nnnc1C(c1ccc2ncccc2c1)N1CCSCC1 (centres undefined),30.7% (active)
23,CC1CCC2C(=O)N(c3ccc(I)cc3)C(=O)C2C1 (centres undefined),0.06% (inactive)
24,CN1CCN(CCC(=O)N/N=C/c2ccsc2)CC1,-5.86% (inactive)
